Source: PubChem BioAssay (National Center for Advancing Translational Sciences (NCATS))
Six1-Eya2 inh – inhibitors of human Six1/Eya2 interaction | AlphaScreen GST-Six1/His-Eya2 binding, biochemical; active compounds read low | AID 651725 | Q15475+O00167 | activity change, % (concentration not given with the values) | 0.56% of 360,000 active; in the data active means activity change below about -65%; inconclusive means mostly about -30% to -63%; further: on the % scale 0 is the no-effect control and ±100 the full control effect
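AlphaScreen luminescence read after one hour at 37 °C in darkness. Pin-transferred compounds met GST-Six1 and His-Eya2 protein (5X stock 250 nM/500 nM) plus glutathione donor and Ni-chelate acceptor beads (5X, 50 ug/mL).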
BAZ2B block – BAZ2B (human) inhibition | 4.4% of 360,000 active | AID 504333 | Potency, µM (series often up to 114 µM), without a hit: at the top dose activity change, negative = inhibition, most hits filed as inhibitors | Q9UIF8 | AlphaScreen BAZ2B-H3K14Ac peptide displacement; further: potency means the concentration at half of the fitted maximal effect; on the % scale 0 is the no-effect control and ±100 the full control effect; nearly all actives have a fitted effect of over 60% in size
Target sequence (Q9UIF8 whole entry, looked up): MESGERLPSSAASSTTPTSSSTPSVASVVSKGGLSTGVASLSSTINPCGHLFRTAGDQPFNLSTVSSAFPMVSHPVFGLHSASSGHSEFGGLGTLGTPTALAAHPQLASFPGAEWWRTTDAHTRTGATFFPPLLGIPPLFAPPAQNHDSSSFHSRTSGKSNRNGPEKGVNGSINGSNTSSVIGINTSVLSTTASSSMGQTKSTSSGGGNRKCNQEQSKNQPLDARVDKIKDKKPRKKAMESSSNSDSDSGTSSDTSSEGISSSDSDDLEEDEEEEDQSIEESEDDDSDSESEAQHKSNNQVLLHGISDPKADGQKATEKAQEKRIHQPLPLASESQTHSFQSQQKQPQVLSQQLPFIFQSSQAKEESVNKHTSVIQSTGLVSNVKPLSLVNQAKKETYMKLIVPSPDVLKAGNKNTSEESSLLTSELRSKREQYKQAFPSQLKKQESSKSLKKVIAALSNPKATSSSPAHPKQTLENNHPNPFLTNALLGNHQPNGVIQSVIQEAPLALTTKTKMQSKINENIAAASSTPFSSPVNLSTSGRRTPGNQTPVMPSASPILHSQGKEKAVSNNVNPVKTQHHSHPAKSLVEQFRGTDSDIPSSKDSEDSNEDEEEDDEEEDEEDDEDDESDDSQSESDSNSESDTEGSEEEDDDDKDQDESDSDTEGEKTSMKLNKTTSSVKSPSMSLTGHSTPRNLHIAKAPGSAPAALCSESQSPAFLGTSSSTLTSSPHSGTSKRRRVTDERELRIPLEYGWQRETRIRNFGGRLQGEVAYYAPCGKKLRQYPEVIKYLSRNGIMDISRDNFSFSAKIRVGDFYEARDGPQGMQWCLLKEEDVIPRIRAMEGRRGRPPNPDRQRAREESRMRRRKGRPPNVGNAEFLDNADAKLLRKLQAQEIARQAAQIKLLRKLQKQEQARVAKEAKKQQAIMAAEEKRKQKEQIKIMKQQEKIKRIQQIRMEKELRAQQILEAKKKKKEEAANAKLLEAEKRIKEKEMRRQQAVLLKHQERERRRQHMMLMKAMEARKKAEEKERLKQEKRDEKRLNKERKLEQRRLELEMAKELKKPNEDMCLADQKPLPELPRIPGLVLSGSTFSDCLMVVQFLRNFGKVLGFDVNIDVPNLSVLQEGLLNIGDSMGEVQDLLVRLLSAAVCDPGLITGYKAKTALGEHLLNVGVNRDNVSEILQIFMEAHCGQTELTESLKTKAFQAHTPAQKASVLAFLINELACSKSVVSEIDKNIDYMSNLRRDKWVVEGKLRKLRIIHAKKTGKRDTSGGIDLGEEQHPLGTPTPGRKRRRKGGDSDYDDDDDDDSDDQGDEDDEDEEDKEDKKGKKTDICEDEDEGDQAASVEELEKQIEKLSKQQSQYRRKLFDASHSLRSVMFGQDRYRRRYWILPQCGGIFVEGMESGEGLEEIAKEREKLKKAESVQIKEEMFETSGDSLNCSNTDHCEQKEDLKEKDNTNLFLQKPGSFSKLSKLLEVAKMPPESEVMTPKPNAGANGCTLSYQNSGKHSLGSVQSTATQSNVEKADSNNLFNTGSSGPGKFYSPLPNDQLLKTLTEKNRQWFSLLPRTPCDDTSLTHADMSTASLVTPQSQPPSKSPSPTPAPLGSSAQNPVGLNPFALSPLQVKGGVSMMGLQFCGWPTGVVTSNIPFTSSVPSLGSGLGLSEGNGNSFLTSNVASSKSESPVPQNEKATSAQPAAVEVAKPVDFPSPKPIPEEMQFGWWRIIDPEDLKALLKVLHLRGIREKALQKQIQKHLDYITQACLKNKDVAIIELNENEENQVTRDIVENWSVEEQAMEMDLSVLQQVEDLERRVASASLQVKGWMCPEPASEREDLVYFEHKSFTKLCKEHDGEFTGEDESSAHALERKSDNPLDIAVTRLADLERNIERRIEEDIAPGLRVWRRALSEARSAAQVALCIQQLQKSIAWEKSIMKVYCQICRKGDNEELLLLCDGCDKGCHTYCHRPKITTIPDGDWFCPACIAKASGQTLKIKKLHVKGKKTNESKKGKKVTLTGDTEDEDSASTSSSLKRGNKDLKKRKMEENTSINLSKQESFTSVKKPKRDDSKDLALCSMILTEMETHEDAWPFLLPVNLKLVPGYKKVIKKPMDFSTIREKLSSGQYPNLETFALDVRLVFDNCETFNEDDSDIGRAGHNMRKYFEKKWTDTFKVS
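Complex of BAZ2B and biotin-H3K14Ac (50 nM apiece) forms over 30 min at RT, then faces library compounds up to 110 uM for another 30 min; AlphaScreen beads added, 20 min dark incubation, luminescence read.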
HP1b chromo inh – inhibitors of HP1-beta chromodomain binding to methylated histone tails | P83916 | AlphaScreen HP1-beta / biotin-H3K9me3 peptide binding | Potency, µM (highest dose often 114 µM), without a hit: top-dose activity change, negative = inhibition, actives largely listed as inhibitors | 0.56% of 390,000 active | AID 540317; further: potency means the concentration at half of the fitted maximal effect; nearly all actives have a fitted effect of over 70% in size
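Compound inhibition of the preformed complex between 50 nM HP1-beta and 50 nM biotinylated H3K9me3 peptide was read by AlphaScreen. Buffer was PBS pH 7.4 with 0.01% Tween-20. Incubations ran 30 min at room temperature, with 10 ug/mL donor/acceptor beads.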
JMJD2A Tudor – blocks the human JMJD2A Tudor domain; AlphaScreen JMJD2A-Tudor / H3K4me3 peptide binding; Potency, µM (doses to about 114 µM), for the others: top-dose activity change, negative = inhibition, usual class: inhibitors; 4.4% of 390,000 active; AID 504339; further: potency means the concentration at half of the fitted maximal effect; on the % scale 0 is the no-effect control and ±100 the full control effect; nearly all actives have a fitted effect of over 50% in size
CtBP-E1A blk – CtBP/E1A binding inhibition. 0.49% of 340,000 active. activity change, % (concentration not given with the values). AID 651724. AlphaScreen GST-E1A/His-CtBP binding, 1536-well; active compounds read low; in the data active means activity change below about -65%; inconclusive means mostly about -30% to -63%; further: on the % scale 0 is the no-effect control and ±100 the full control effect
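Homogeneous bead-based format: GST-tagged E1A captured on glutathione donor beads, His-tagged CtBP on nickel acceptor beads; compounds precede bead addition by 2 h at 37 °C.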
G9a inh – G9a (human) methyltransferase inhibition. Q96KQ7. G9a H3K9 monomethylation, AlphaScreen, 2 h. Potency, µM (highest dose often 102 µM), without a hit: at the top dose activity, negative = inhibition, hits mostly inhibitors. 8.8% of 350,000 active; further: potency means the concentration at half of the fitted maximal effect; on the % scale 0 is the no-effect control and ±100 the full control effect; nearly all actives have a fitted effect of over 75% in size
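G9a (20 nM) was preincubated 15 min with compound, then reacted 2 h at room temperature with 500 nM biotin-H3K9 peptide and 20 µM SAM. Monomethyl-H3K9 detected by AlphaScreen using anti-H3K9me1 antibody.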
An asterisk follows results filed as active; ? = inconclusive; nt = no result given; ! = a repeat was not active; [ ] = dose if it differs, or a comment. Only some compounds are listed: those with a hit (about 10% of all), similar ones and a draw of the others. Unless noted, the call rests on the fitted dose curve; in most records, active means well fitted inhibition curve with a large enough effect; inconclusive means small, poorly fitted or top-dose-only effect; inactive means no such curve, though single readings can be large or run the other way.

SMILES | Six1-Eya2 inh | BAZ2B block | HP1b chromo inh | JMJD2A Tudor | CtBP-E1A blk | G9a inh
C[C@@H]1CN([C@@H](C)CO)C(=O)c2cccc(NS(C)(=O)=O)c2O[C@H]1CN(C)CC1CCCCC1 | -1 | nt | 8% | ? | 0 | nt
Cc1cc(NS(=O)(=O)c2ccc(NC(=O)COc3c(C)cc(Br)cc3C)cc2)no1 | -8 | -34% | 28% | -11% | 2 | 56µM*!
Cc1ccccc1Cn1c(=O)n(CCCCC(=O)NCc2ccccc2Cl)c(=O)c2ccccc21 | nt | -4% | 21% | 1% | nt | -36%[59 µM]
CSc1ccc(CCNC(=O)Cn2nc(C)n3c(cc4sccc43)c2=O)cc1 | nt | 1% | 24% | -9% | nt | 7%[59 µM]
CC[C@@H]1Cc2[nH]c(=O)[nH]c(=O)c2[C@H](c2ccc(Cl)cc2)O1 | -1 | nt | nt | nt | 2 | nt
COc1ccccc1C(=O)NCC(c1ccc(N(C)C)cc1)N1CCc2ccccc21 (centres undefined) | nt | 10µM* | 11µM* | 11µM* | nt | 14µM*
COc1ccc(Cc2c(N)nc(N)nc2N)cc1 | 0 | -29% | 22% | 6% | 20 | 15%
COc1ccc(C(=O)N2CCC3(CCN(Cc4ccncc4)CC3)CC2)cc1 | nt | nt | nt | nt | nt | 5%[12.7 µM]
COc1ccc(-c2c(=O)n(OC)c3ccccc3[n+]2[O-])cc1OC | -28 | -9% | -10% | -22% | -7 | 32µM*
COc1ccc(C(=O)N2c3ccccc3C=CC2C#N)cc1 (centres undefined) | 10 | -7% | 8% | -18% | -4 | -1%[59 µM]
CC(C)CCn1c(=O)c2sccc2n2c(CCCC(=O)Nc3ccc(F)c(Cl)c3)nnc12 | nt | ? | 29% | ? | nt | -32%[59 µM]
Cc1cccnc1Nc1nc(-c2ccc(O)cc2O)cs1 | -15 | ? | -34% | 14µM* | -9 | 6.3µM*
CCOc1cc(/C=C(/NC(C)=O)C(=O)O)cc(Cl)c1OCc1cccc(Br)c1 | -10 | 50µM* | 3%[57 µM] | ? | 1 | -10%[12.7 µM]
CSC1=NC(C(Cl)(Cl)Cl)N=C(c2ccc(C)cc2)N1 (centres undefined) | -4 | -20% | 59% | -5% | 2 | 14µM*
O=C(NC(NC(=S)Nc1c(Cl)cccc1Cl)C(Cl)(Cl)Cl)OCc1ccccc1 (centres undefined) | -1 | -23% | 10% | -17% | -6 | 3.2µM*
c1ccc(-c2csc(Nc3ncccn3)n2)cc1 | 9 | 8% | 8% | 10% | 6 | -1%[59 µM]
O=C(c1ccc(-c2ccccc2Cl)o1)N1CCC1 | -14 | 2% | 13% | -11% | 0 | ?
Cc1cc(C)c2c(N)c(C(=O)NC3CCCC3)sc2n1 | -1 | -2% | 44% | -8% | 19 | 35µM*
COc1ccc(C(=O)NC(=S)NNC(=O)c2ccc(C)cc2)cc1 | -14 | nt | 9% | ? | -14 | nt
Cc1ccc(NC(=O)c2c(C)oc3ncnc(N4CCCCC4)c23)c(C)c1 | nt | -4%[57.1 µM] | -12% | -25% | nt | -4%[59 µM]
CC(=O)NC(=O)COC(=O)c1ccc2ncsc2c1 | 4 | 8% | 38% | -15% | 1 | 56µM*
C=CCn1c(NCc2ccc(N(C)C)cc2)nc2ccccc21 | -22 | 45µM* | ? | ? | -20 | ?
O=C(CNC(=O)c1ccc(S(=O)(=O)N2CCCC2)cc1)N/N=C/c1ccc(Cl)cc1Cl | 11 | 7% | 31% | -10% | 1 | 6%[59 µM]
Cc1cc(C)cc(SCc2noc(C(=O)NCCN(C)C)c2C(=O)NCCN(C)C)c1 | 4 | nt | 2% | ? | 0 | nt
COc1cccc(N2CCN(C(=O)/C=C/c3ccco3)CC2)c1 | -10 | 50µM* | -9% | -13% | -20 | 28µM*
SMILES | Six1-Eya2 inh | BAZ2B block | HP1b chromo inh | JMJD2A Tudor | CtBP-E1A blk | G9a inh
CN1CCC/C1=C1/C(=O)N(c2ccccc2)N=C1NC(=O)Nc1cccc(Cl)c1 | -10 | -18% | -16% | 20µM* | nt | -36%
COc1cccc(C(=O)N2CCN(Cc3ccccn3)CC2)c1 | 2 | 20µM* | -23% | 3.5µM* | 6 | 45µM*
[O-]/[N+](=C\c1ccc(F)cc1)c1ccccc1 | 7 | 3% | 4% | -1% | 7 | 7.9µM*
CCC1C/C(=C/c2ccco2)C(=O)/C(=C/c2ccco2)C1 (centres undefined) | nt | 28µM* | nt | nt | nt | 32µM*
COc1ccc(NC(=O)[C@H](C)NC(=O)[C@@H]2Cc3ccccc3CN2C(=O)OC(C)(C)C)cc1 | 2 | -13% | 41% | -9% | nt | -8%
[O-]/[N+](=C\c1cccc(Br)c1)c1ccccc1 | -1 | 27% | 14% | -15% | 5 | 40µM*
COc1ccccc1[C@@H]1C(c2ccc(F)cc2)=NN(c2ccc(Br)cc2)[C@H]1C(=O)N1CCOC1=O | nt | nt | nt | nt | nt | 52%[59 µM]
CN(C)c1ccc(NC(=O)CN2CCN(CC(=O)Nc3ccc(Br)cc3)CC2)cc1 | nt | -15% | 20%[57 µM] | -23% | nt | 8.9µM*
Cc1oc(-c2ccccc2)nc1CS(=O)CC(=O)N1CCc2ccccc2C1 (centres undefined) | -4 | -24% | 29% | -22% | 5 | 22µM*
CCN(CC)C(=O)CSC1=C(C#N)C(c2ccco2)C(C(=O)OCCOC)=C(C)N1 (centres undefined) | -2 | ? | 26% | 79µM*! | -1 | 25µM*
S=c1[nH]nc(COc2ccc3c(c2)OCO3)n1-c1ccccc1 | -10 | -34% | 3% | 40µM* | 1 | 0.71µM*
Cc1c(Nc2scc(-c3ccccc3)[n+]2-c2ccccc2)c(=O)n(-c2ccccc2)n1C | -10 | 50µM* | ? | 56µM* | 4 | 28µM*
COc1ccc(Cc2n[nH]c(=S)n2-c2cc(C)ccc2C)cc1OC | 12 | nt | nt | nt | 7 | nt
CCc1nn(-c2ccccc2)c(=S)c2ccccc12 | 1 | ? | -23%[57 µM] | ? | -18 | 14µM*
COc1cnc(-c2ccccn2)nc1Sc1ccc(Cl)cc1 | -7 | -6% | 24% | ? | -10 | 23%
CCC1CCCCN1S(=O)(=O)c1ccc(C(=O)N(CCCN(C)C)c2nc3cc4c(cc3s2)OCO4)cc1 (centres undefined) | -28 | ? | -11% | ? | ? | 56µM*
COc1cc(C(F)(F)F)ccc1C(=O)NCCc1ccco1 | -3 | -22% | 17% | -21% | 6 | ?
Cc1ccc(C(=O)C2=C(O)C(=O)N(c3ncccn3)C2c2ccc(F)cc2)o1 (centres undefined) | -1 | ? | 24% | -13% | -4 | ?
CC(=O)N1CCC2(CC1)OC(=O)C(C)=C2C(=O)NCc1ccc(Cl)cc1 | nt | 6% | -9% | -23% | nt | 6%[59 µM]
